Results reported in PubChem BioAssay AID504892 (The Scripps Research Institute Molecular Screening Center, 2011).
Activity calls are given as the source filed them. The rule behind the calls is not given here.

Target: sn-1-specific diacylglycerol lipase ABHD11 (Homo sapiens) (UniProt Q8NFV4)
Test: ABHD11 inhibitors, late-stage follow-up, gel-based ABPP, fluorescence, human isoform (AID 504892)
Settings: human ABHD11 proteome; at 20 µM (top of the series) unless noted

Sequence of sn-1-specific diacylglycerol lipase ABHD11 (Homo sapiens) (Q8NFV4 whole entry, looked up, canonical isoform): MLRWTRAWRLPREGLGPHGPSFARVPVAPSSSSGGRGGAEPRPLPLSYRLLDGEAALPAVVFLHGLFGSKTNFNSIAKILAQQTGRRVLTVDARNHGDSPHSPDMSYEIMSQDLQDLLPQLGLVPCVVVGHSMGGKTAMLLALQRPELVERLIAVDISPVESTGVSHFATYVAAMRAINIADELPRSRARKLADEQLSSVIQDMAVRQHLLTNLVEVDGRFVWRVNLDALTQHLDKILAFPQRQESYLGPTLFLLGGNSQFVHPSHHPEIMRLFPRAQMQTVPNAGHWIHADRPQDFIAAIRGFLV

| SMILES | inhibition |
| --- | --- |
| CCC1CCCCN1C(=O)Oc1ccc([N+](=O)[O-])cc1 (configuration not stated) | 0% (inactive) |
| CCC1CCCCN1C(=O)n1ncc(C(O)(c2ccccc2)c2ccccc2)n1 (configuration not stated) | 100% [at 0.15 µM] (active) |
